Data reported in PubChem BioAssay (NCATS).
Results filed as inconclusive are left out. Active and inactive are the calls of the source. Calls come from the whole dose curve; as a rule, active = well fitted curve in the direction sought with a large enough effect; inconclusive = small, poorly fitted or top-dose-only effect, or another doubt; inactive = no such curve, though single readings can be large; an effect the other way counts as inactive or inconclusive.

Tests used:
[1] = Quantitative High-Throughput drug screen in 47 multiple myeloma cell lines against the NCATS MIPE library collection: KHM11_PLB cell viability assay (AID 1918962); note: nearly all actives have a fitted effect of over 35% in size; note: potency is the fitted concentration of half-maximal effect
Summary of the method: (§1)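 Approved and investigational drugs from MIPE 4.0 were added by pin tool to 500 cells per well. After 48 hours at 37C, ATP-based CellTiter-Glo luminescence indicated remaining viability.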

[2] = Quantitative High-Throughput drug screen in 47 multiple myeloma cell lines against the NCATS MIPE library collection: JIM3_ECACC cell viability assay (AID 1918963; note: nearly all actives have a fitted effect of over 35% in size; note: potency is the fitted concentration of half-maximal effect)
Summary of the method: as §1

[3] = Quantitative High-Throughput drug screen in 47 multiple myeloma cell lines against the NCATS MIPE library collection: JIM1_ECACC cell viability assay (AID 1918964)
Summary of the method: (§2)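 Myeloma cell lines, 500 cells per well, exposed to MIPE 4.0 library compounds for 48 h at 37C, 5% CO2. Viability from ATP by CellTiter-Glo luminescence; normalised to DMSO (100%) and media-only (0%) wells.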

[4] = Quantitative High-Throughput drug screen in 47 multiple myeloma cell lines against the NCATS MIPE library collection: JJN3_DSMZ cell viability assay (AID 1918966; note: nearly all actives have a fitted effect of over 50% in size; note: potency is the fitted concentration of half-maximal effect)
Summary of the method: as §2

[5] = Quantitative High-Throughput drug screen in 47 multiple myeloma cell lines against the NCATS MIPE library collection: H1112_PLB cell viability assay (AID 1918967; note: nearly all actives have a fitted effect of over 30% in size; note: potency is the fitted concentration of half-maximal effect)
Summary of the method: as §2

[6] = Quantitative High-Throughput drug screen in 47 multiple myeloma cell lines against the NCATS MIPE library collection: Karpas25_ECACC cell viability assay (AID 1918968; note: nearly all actives have a fitted effect of over 35% in size; note: potency is the fitted concentration of half-maximal effect)
Summary of the method: as §2

[7] = Quantitative High-Throughput drug screen in 47 multiple myeloma cell lines against the NCATS MIPE library collection: KMS27_JCRB cell viability assay (AID 1918970); settings: KMS27 myeloma cells, CellTiter-Glo ATP viability, 48 h; viability (% of DMSO): at 45.8 µM (top of the series); note: nearly all actives have a fitted effect of over 30% in size; note: potency is the fitted concentration of half-maximal effect
Summary of the method: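 KMS27_JCRB myeloma cells, 500 per well, exposed 48 h at 37 C, 5% CO2 to MIPE 4.0 compounds. Viability from ATP by CellTiter-Glo luminescence, normalized to DMSO (100%) and medium-only (0%) wells.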

[8] = Quantitative High-Throughput drug screen in 47 multiple myeloma cell lines against the NCATS MIPE library collection: KMS12BM_JCRB cell viability assay (AID 1918971); note: nearly all actives have a fitted effect of over 35% in size; note: potency is the fitted concentration of half-maximal effect
Summary of the method: (§3)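 Myeloma cells (500 per well) were exposed to MIPE 4.0 compounds by pin transfer and incubated 48 hours at 37C, 5% CO2. Viability was read as ATP by CellTiter-Glo luminescence, normalised to DMSO (100%) and media-only (0%) wells.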

[9] = Quantitative High-Throughput drug screen in 47 multiple myeloma cell lines against the NCATS MIPE library collection: KMS12PE_JCRB cell viability assay (AID 1918972); note: nearly all actives have a fitted effect of over 30% in size; note: potency is the fitted concentration of half-maximal effect
Summary of the method: (§4)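 Inhibition of cell viability is measured here. Each line was plated at 500 cells per well, treated with MIPE 4.0 drugs, kept 48 hours at 37C, then assayed for ATP content by CellTiter-Glo luminescence.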

[10] = Quantitative High-Throughput drug screen in 47 multiple myeloma cell lines against the NCATS MIPE library collection: KMS26_JCRB cell viability assay (AID 1918975); note: nearly all actives have a fitted effect of over 45% in size; note: potency is the fitted concentration of half-maximal effect
Summary of the method: as §3

[11] = Quantitative High-Throughput drug screen in 47 multiple myeloma cell lines against the NCATS MIPE library collection: MOLP8_DSMZ cell viability assay (AID 1918977); note: nearly all actives have a fitted effect of over 45% in size; note: potency is the fitted concentration of half-maximal effect
Summary of the method: (§5)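 ATP-based luminescence (CellTiter-Glo, 5 min RT incubation) quantified surviving cells following two days' treatment with MIPE 4.0 agents at 37 °C, 5% CO2.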

[12] = Quantitative High-Throughput drug screen in 47 multiple myeloma cell lines against the NCATS MIPE library collection: NCIH929_DSMZ cell viability assay (AID 1918978); note: nearly all actives have a fitted effect of over 35% in size; note: potency is the fitted concentration of half-maximal effect
Summary of the method: as §5

[13] = Quantitative High-Throughput drug screen in 47 multiple myeloma cell lines against the NCATS MIPE library collection: OCIMY1_PLB cell viability assay (AID 1918979); note: nearly all actives have a fitted effect of over 35% in size; note: potency is the fitted concentration of half-maximal effect
Summary of the method: as §5

[14] = Quantitative High-Throughput drug screen in 47 multiple myeloma cell lines against the NCATS MIPE library collection: MM1R_ATCC cell viability assay (AID 1918981); note: nearly all actives have a fitted effect of over 35% in size; note: potency is the fitted concentration of half-maximal effect
Summary of the method: as §5

[15] = Quantitative High-Throughput drug screen in 47 multiple myeloma cell lines against the NCATS MIPE library collection: LP1_DSMZ cell viability assay (AID 1918982); note: nearly all actives have a fitted effect of over 35% in size; note: potency is the fitted concentration of half-maximal effect
Summary of the method: as §5

[16] = Quantitative High-Throughput drug screen in 47 multiple myeloma cell lines against the NCATS MIPE library collection: MM1S_ATCC cell viability assay (AID 1918980); note: nearly all actives have a fitted effect of over 45% in size; note: potency is the fitted concentration of half-maximal effect
Summary of the method: as §5

[17] = Quantitative High-Throughput drug screen in 47 multiple myeloma cell lines against the NCATS MIPE library collection: INA6_PLB cell viability assay (AID 1918965; note: nearly all actives have a fitted effect of over 55% in size; note: potency is the fitted concentration of half-maximal effect)
Summary of the method: as §4

[18] = Quantitative High-Throughput drug screen in 47 multiple myeloma cell lines against the NCATS MIPE library collection: KMS20_JCRB cell viability assay (AID 1918973); note: potency is the fitted concentration of half-maximal effect; nearly all actives have a fitted effect of over 45% in size
Summary of the method: as §2

[19] = Quantitative High-Throughput drug screen in 47 multiple myeloma cell lines against the NCATS MIPE library collection: MMM1_PLB cell viability assay (AID 1918976); note: nearly all actives have a fitted effect of over 35% in size; note: potency is the fitted concentration of half-maximal effect
Summary of the method: as §5

[20] = Quantitative High-Throughput drug screen in 47 multiple myeloma cell lines against the NCATS MIPE library collection: KMS21BM_JCRB cell viability assay (AID 1918974); settings: ATP luminescence, 48 h; viability: at 45.8 µM (top of the series); note: potency is the fitted concentration of half-maximal effect
Summary of the method: as §2

Measured: Potency

CC(=O)OCC(=O)[C@@]1(O)CC[C@H]2[C@@H]3CCC4=CC(=O)CC[C@]4(C)[C@@H]3C(=O)C[C@@]21C
not listed: [16] | [17] | [18] | [19] | [20]
inactive: all other assays above

C=CC1=C(C(=O)O)N2C(=O)[C@@H](NC(=O)C(=NO)c3csc(N)n3)[C@H]2SC1
not listed: [4] | [9] | [11] | [12] | [17] | [18] | [19] | [20]
inactive: all other assays above

COc1ccc(C[C@@H](C)[C@@H](C)Cc2ccc(OC)c(OC)c2)cc1OC
active: [1] 0.148 µM | [2] 0.418 µM | [17] 0.662 µM | [4] 0.833 µM | [5] 0.296 µM | [6] 0.662 µM | [7] 0.166 µM | [8] 0.662 µM | [9] 0.372 µM | [18] 2.35 µM | [10] 0.59 µM | [19] 5.9 µM | [11] 2.96 µM | [12] 1.87 µM | [14] 1.05 µM

O=C(O)C=Cc1ccc(Cn2ccnc2)cc1
not listed: [7] | [17] | [18] | [19] | [20]
inactive: all other assays above

CC(C)OC(=O)[C@H](C)N[P@](=O)(OC[C@H]1O[C@@H](n2ccc(=O)[nH]c2=O)[C@](C)(F)[C@H]1O)Oc1ccccc1
active: [8] 1.66 µM
not listed: [3] | [4] | [5] | [14] | [18] | [19] | [20]
inactive: all other assays above

COc1cc2c(cc1OC)[C@@H]1C(=O)c3ccc4c(c3O[C@@H]1CO2)C=CC(C)(C)O4
active: [1] 4.18 µM | [2] 8.33 µM | [17] 0.001 µM | [4] 9.35 µM | [5] 0.0296 µM | [8] 0.418 µM | [9] 0.372 µM | [18] 6.62 µM | [10] 9.35 µM | [19] 0.0187 µM | [11] 11.8 µM | [12] 0.662 µM | [16] 2.96 µM | [15] 0.0296 µM

N#CC(=C(N)Sc1ccc(N)cc1)c1ccccc1C(F)(F)F
active: [1] 0.418 µM | [2] 5.9 µM | [17] 8.33 µM | [5] 3.32 µM | [6] 13.2 µM | [8] 7.43 µM | [18] 0.469 µM | [12] 1.05 µM | [14] 14.8 µM | [15] 16.6 µM
inactive: [7] | [9] | [19]

COc1cc(C(C)C)c(Oc2cnc(NC(CO)CO)nc2N)cc1I
active: [6] 18.7 µM | [20] 0.662 µM | [10] 2.64 µM | [16] 1.05 µM | [14] 2.64 µM
not listed: [3] | [4] | [7] | [9] | [18] | [19]
inactive: all other assays above

COc1cc(O)c2c(c1)C1OC1C[C@H](O)[C@H](O)C(=O)C=CC[C@H](C)OC2=O (stereo partly drawn)
active: [1] 0.296 µM | [2] 3.72 µM | [17] 2.96 µM | [4] 5.26 µM | [5] 5.26 µM | [6] 3.32 µM | [7] 7.43 µM | [8] 1.48 µM | [9] 11.8 µM | [10] 1.87 µM | [19] 18.7 µM | [11] 0.418 µM | [12] 1.48 µM | [13] 5.26 µM | [16] 2.96 µM | [14] 2.64 µM | [15] 5.26 µM

C[C@H]1O[C@H](O[C@H]2[C@H](O)[C@@H](O)[C@@H](O[C@H]3[C@H](O)[C@@H](O)C(O)O[C@H]3CO)O[C@H]2CO)[C@H](O)[C@@H](O)[C@H]1N[C@H]1C=C(CO)[C@@H](O)[C@H](O)[C@@H]1O (stereo partly drawn)
inactive: [1] | [2] | [17] | [5] | [10] | [11] | [13] | [16] | [14] | [15]

CN(C)CC[C@H](c1ccc(Cl)cc1)c1ccccn1
inactive: [1] | [2] | [17] | [4] | [5] | [6] | [10] | [12] | [15]
active: [16] 16.6 µM
